Laboratory results: PubChem BioAssay (NCATS)
Inconclusive results are not listed. Active and inactive are the calls of the source. Calls come from the whole dose curve; as a rule, active = well fitted cell-killing curve with a large enough effect; inconclusive = small, poorly fitted or top-dose-only effect, or effect the other way; inactive = no such curve, though single readings can be large or run the other way.

assay: Viability qHTS for spleen associated tyrosine kinase inhibitor (SYKi) naive MV4-11 cells (AID 1963823); conditions: MV4-11 AML viability, CellTiter-Glo luminescence, 72 h; series mostly up to 45 µM; viability (% of control): at the top concentration; note: nearly all actives have a fitted effect of over 40% in size
Summary of the method: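 Seeding of 500 SYKi-naive MV4-11 cells per well onto pre-dispensed compounds preceded a 72 hr incubation at 37 C. Luminescent CellTiter-Glo signal, read after 10 min at room temperature, reflected viable cells.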
Potency is the fitted concentration of half-maximal effect.

Compound	viability (% of control)	Potency
CC1(C)CC2C(C1)C(C)(O)C13CC1(COC3=O)C2O (stereo not drawn)	72.4% (inactive)	–
CCC(=O)OCC(=O)[C@@]1(OC(=O)CC)[C@@H](C)C[C@H]2[C@@H]3CCC4=CC(=O)C=C[C@]4(C)[C@@]3(F)[C@@H](O)C[C@@]21C	–	18.4 µM (active)
COc1ccc(CC2NCCc3c2[nH]c2ccc(C)cc32)cc1OC (stereo not drawn)	–	9.2 µM (active)
CC(=O)N[C@@H](CC(C)C)C(=O)N[C@@H](CCC(=O)O)C(=O)N[C@@H](CCC(=O)O)C(=O)N[C@@H](CC(=O)O)C(=O)Nc1ccc2c(C(F)(F)F)cc(=O)oc2c1	90% (inactive)	–
O=C(CCC1CCN(Cc2ccccc2)CC1)c1ccc2c(c1)NCCCC2	–	23.1 µM (active)
Clc1ccc(Cn2c(CN3CCCC3)nc3ccccc32)cc1	–	14.8 µM (active)
O=C(CC(c1ccccc1)c1ccccc1)N1CCN(C(c2ccccc2)c2ccccc2)CC1	–	13 µM (active)
NC1(C(=O)NC(CCO)c2ccc(Cl)cc2)CCN(c2ncnc3[nH]ccc23)CC1 (stereo not drawn)	–	2.31 µM (active)
COC(=O)c1ccnc(-c2cc(C(=O)Nc3ccc(C4(N)CC4)cc3)ccn2)c1	6.63% (inactive)	–
COC(=O)C1=CO[C@@H](O[C@@H]2O[C@H](CO)[C@@H](O)[C@H](O)[C@H]2O)[C@H]2[C@@H]1CC(OC)O[C@@H]2C (stereo partly drawn)	98.3% [at 17.3 µM] (inactive)	–
CC(C)=CCC[C@@](C)(O)[C@H]1CC[C@]2(C)[C@@H]1[C@H](O)CC1[C@@]3(C)CC[C@H](O[C@@H]4O[C@H](CO)[C@@H](O)[C@H](O)[C@H]4O[C@@H]4O[C@H](CO)[C@@H](O)[C@H](O)[C@H]4O)C(C)(C)[C@@H]3CC[C@]12C (stereo partly drawn)	79% [at 17.3 µM] (inactive)	–
CC1(C)SC2C(NC(=O)[C@H](C(=O)O)c3ccsc3)C(=O)N2C1C(=O)O (stereo partly drawn)	94% (inactive)	–
COc1cc(/C=C/CO)cc(OC)c1O[C@@H]1O[C@H](CO[C@@H]2O[C@H](CO)[C@@H](O)[C@H](O)[C@H]2O)[C@@H](O)[C@H](O)[C@H]1O	87.7% [at 17.3 µM] (inactive)	–
O=c1cc(-c2ccc(O)cc2)oc2cc(OC3OC(CO)C(O)C(O)C3O)c(C3OC(CO)C(O)C(O)C3O)c(O)c12 (stereo not drawn)	62.2% (inactive)	–
CC1=C(C)C(=O)C(CCCCC#CCCCC#CCO)=C(C)C1=O	–	11.9 µM (active)
CC1=C(COC2OC(CO)C(O)C(O)C2O)C(C(CO)C(=O)O)CC1 (stereo not drawn)	87.4% (inactive)	–
CCCCNc1ncc2c(-c3ccc(S(=O)(=O)N4CCOCC4)cc3)nn(C3CCC(O)CC3)c2n1 (stereo not drawn)	–	0.0184 µM (active)
C=C1[C@H](OC(C)=O)[C@H]2[C@@H](OC(C)=O)[C@](C)(OC(C)=O)C[C@]2(OC(C)=O)C(=O)[C@H](C)/C=C/C(C)(C)C(=O)[C@H](OC(=O)C(C)C)[C@H]1OC(C)=O	90% [at 17.3 µM] (inactive)	–
COC1CC(O[C@H]2CC[C@]3(C)C4CC[C@]5(C)C(C6=CC(=O)OC6)=CCC56OC46CC[C@@H]3C2)OC(C)C1O[C@@H]1O[C@H](CO[C@@H]2O[C@H](CO)[C@@H](O)[C@H](O)[C@H]2O)[C@@H](O)[C@H](O)[C@H]1O (stereo partly drawn)	–	1.55 µM (active)
C[C@@H]1O[C@@H](O[C@H]2[C@@H]3C=CO[C@@H](O[C@@H]4O[C@H](CO)[C@@H](O)[C@H](O)[C@H]4O)[C@@H]3[C@@]3(CO)O[C@@H]23)[C@H](OC(=O)/C=C/c2ccc(O)cc2)[C@H](O)[C@H]1O	47.8% [at 17.3 µM] (inactive)	–
C[C@@H]1[C@H](O)[C@@H]2OC(=O)C3=C2[C@H](CCC3)[C@@]12C[C@@H](c1ccoc1)OC2=O	77% (inactive)	–
COC(=O)C1=CO[C@@H](O[C@@H]2O[C@H](CO)[C@@H](O)[C@H](O)[C@H]2O)[C@@H]2[C@@H](C)[C@@H](OC(=O)/C=C/c3ccccc3)[C@@H](O)[C@H]12	67.9% [at 17.3 µM] (inactive)	–
C=CC(C)(C)c1[nH]c2ccccc2c1C[C@@H]1NC(=O)[C@H](C)NC1=O	79.1% (inactive)	–
O=C(/C=C/c1ccccc1)OC[C@]12O[C@H]1[C@@H](O)[C@@H]1C=CO[C@@H](O[C@@H]3O[C@H](CO)[C@@H](O)[C@H](O)[C@H]3O)[C@@H]12	70.2% [at 17.3 µM] (inactive)	–
Cc1ncc(Cl)cc1NCc1ccc(C(=O)NC(CC2CCCC2)C(=O)NC2CC2)s1 (stereo not drawn)	–	20.6 µM (active)
C=C[C@H]1[C@H](O[C@@H]2O[C@H](CO[C@@H]3OC[C@](O)(CO)[C@H]3O)[C@@H](O)[C@H](O)[C@H]2O)OC=C2C(=O)OCC[C@H]21	72.9% [at 17.3 µM] (inactive)	–
Nc1ncnc2c1nc(Cl)n2C1O[C@H](CO)[C@@H](O)[C@H]1O (stereo partly drawn)	–	0.366 µM (active)
CCC(=O)N1CCc2cc(OC)c(O)cc2C1	72.5% (inactive)	–
